Assay results from PubChem BioAssay (NCATS).
Several values for one entry are separate records, joined by “and”; a condition that tells them apart may be missing. Identical values can stand only once. Inconclusive results are not listed. Entries that show only a call come without a potency. Activity calls are given as the source filed them. Calls come from the whole dose curve; as a rule, active = well fitted inhibition curve with a large enough effect; inconclusive = small, poorly fitted or top-dose-only effect; inactive = no such curve, though single readings can be large or run the other way.

biological target: Tyrosine-protein kinase Yes (Homo sapiens) (UniProt P07947); test: qHTS for small molecule inhibitors of Yes1 kinase: Primary Screen (AID 686947); conditions: Yes1 kinase biochemical qHTS inhibition; series mostly up to 76.9 µM; note: nearly all actives have a fitted effect of over 60% in size
Source text: The Src family of non-receptor protein tyrosine kinases contains nine members, including Yes1, Src, Fyn, Lyn, and […]. These kinases have important roles in a variety of cellular functions, such as cell proliferation, survival, and differentiation. Src, the most well characterized member of this family, has been previously identified as a proto-oncogene. […] In melanoma, it has been shown that Yes1, and not other family members, such as Src, is functionally involved in the malignant phenotype. Additionally, a recent study examining the downregulation of Yes1 by shRNA found significant effects on cell survival/growth for basal-like and Her2-positive breast cancers. Despite the potential for Yes1 to be a target for the above-described cancers, there are very few reports on the identification of potent and selective inhibitors of Yes1 kinase. Antagonists of Yes1 would further elucidate Yes1 biology and help to confirm whether Yes1 is a viable target for therapeutic intervention in a variety of cancers.
A compound that inhibits Yes1 could be important for the treatment of various cancers in which Yes1 is highly expressed and can also be used as a tool compound to help further elucidate Yes1 biology. To that end, we have developed a sensitive HTS biochemical assay for Yes1 activity. This assay was screened against several small compound libraries to look for modulators of activity. Inhibition is the desired output for this assay.
NIH Molecular Libraries Probe Production Centers Network [MLPCN]
NIH Chemical Genomics Center [NCGC]
Two micoliter of Yes1 enzyme (columns 1-2, 5-48; Millipore, Billerica, MA) are dispensed into Greiner, white solid-bottom 1536-well assay plates; columns 3 and 4 receive buffer without Yes1 as a control for maximum inhibition. Compounds (23 nL) are then transferred via Kalypsys pin tool equipped with 1536-pin array (10 nL slotted pins, V&P Scientific, San Diego, CA). […] Following addition of compound and a 20 minute incubation, 1 uL of substrate (ATP and poly-E4Y from Sigma-Aldrich, St. Louis, MO) is added, and the biochemical reaction is allowed to progress for 60 minutes at room temperature. The production of ADP is then quantified by the ADP-Glo Kit (Promega, Madison, WI). First, 2 uL of the first kit reagent is added, and the reaction is incubated for 45 minutes; then, 4 uL of the second kit reagent are added and the reaction is incubated for 30 minutes at which time the luminescence is read on a Viewlux plate reader (Perkin-Elmer, Waltham, MA). The final concentration of reagents in the reaction are 4 nM Yes1, 0.1 mM ATP, 100 uM EGTA, 10 mM MgCl2, 0.3 mg/mL poly(E4Y), 50 mM Tris pH 7.5, 1 mM DTT, 150 mM NaCl, 0.01% Brij-35, and 5% glycerol. Data are normalized to DMSO-treated control columns with (maximum signal) and without (minimum signal) enzyme.
Potency is the fitted concentration of half-maximal effect.

Sequence of Tyrosine-protein kinase Yes (Homo sapiens) (P07947 whole entry, looked up): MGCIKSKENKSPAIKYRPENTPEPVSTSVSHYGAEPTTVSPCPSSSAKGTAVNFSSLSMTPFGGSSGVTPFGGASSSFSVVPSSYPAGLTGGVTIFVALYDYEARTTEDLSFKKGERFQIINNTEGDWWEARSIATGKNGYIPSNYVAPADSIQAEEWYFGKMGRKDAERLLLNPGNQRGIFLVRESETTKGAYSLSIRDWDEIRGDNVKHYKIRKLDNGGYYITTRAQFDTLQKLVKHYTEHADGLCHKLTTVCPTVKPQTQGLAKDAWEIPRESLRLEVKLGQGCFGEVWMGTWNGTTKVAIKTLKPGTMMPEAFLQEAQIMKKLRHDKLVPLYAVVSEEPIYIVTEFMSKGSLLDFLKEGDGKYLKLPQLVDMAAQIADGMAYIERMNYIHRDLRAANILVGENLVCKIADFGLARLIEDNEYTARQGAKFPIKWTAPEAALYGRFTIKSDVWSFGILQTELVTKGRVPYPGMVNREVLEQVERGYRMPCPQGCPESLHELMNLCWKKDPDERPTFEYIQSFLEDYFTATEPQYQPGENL

| Structure (SMILES) | Potency |
| --- | --- |
| CCCCN1CCC(CNC(=O)c2c3n(c4ccccc24)CCCO3)CC1 | inactive |
| O=C(C=Cc1c(C(=O)O)[nH]c2cc(Cl)cc(Cl)c12)Nc1ccccc1 | inactive |
| Nc1nc(Nc2ccc(S(N)(=O)=O)cc2)nn1C(=O)c1c(F)cccc1F | 772 nM (active) |
| CC(=O)OCCN1C(=O)c2c(C)nc3ccc(S(=O)(=O)N4CCOCC4)cc3c2C1=O | inactive |
| CCOc1cc2ncc(C#N)c(Nc3ccc(F)c(Cl)c3)c2cc1NC(=O)C=CCN(C)C | 43.4 nM (active) |
| COc1ccc(OC)c(-c2nnc3ccc(-c4ccc(OC)c(O[C@@H]5CCOC5)c4)nn23)c1 | inactive |
| N#CCNC(=O)c1ccc(-c2ccnc(Nc3ccc(N4CCOCC4)cc3)n2)cc1 | 972 nM (active) |
| O=C(C=Cc1cccc(S(=O)(=O)Nc2ccccc2)c1)NO | 1.7 nM (active) |
| CN(C)CCCN=c1c2ccccc2n(C)c2[nH]c(=O)n(C)c(=O)c12 | inactive |
| Cc1ccc(C(N)=O)cc1Nc1nccc(-c2cn(C(C)C)c3cnccc23)n1 | 547 nM (active) |
| C#Cc1cccc(Nc2ncnc3cc(OC)c(OCCCCCCC(=O)NO)cc23)c1 | 1730 nM (active) |
| CC(=O)Nc1sc2c(c1-c1nc3ccccc3s1)CNC2 | inactive |
| C=C1C(=CC=C2CCCC3(C)[C@@H]([C@H](C)C=CC=CC(O)(CC)CC)CC[C@@H]23)C[C@@H](O)C[C@@H]1O (stereo not given in full) | inactive |
| C=CC(=O)Nc1cccc(Oc2nc(Nc3ccc(N4CCN(C)CC4)cc3OC)ncc2Cl)c1 | 4870 nM (active) |
| Cc1cn2c(-c3cn[nH]c3)cnc2c(Nc2ccc(C(=O)N3CCNCC3)cc2F)n1 | 21800 nM (active) |
| O=C(Nc1cc(C(F)(F)F)cc(C(F)(F)F)c1)c1cc(Cl)ccc1O | inactive |
| CCC[C@H](NC(=O)C(C#N)=Cc1cccc(Br)n1)c1ccccc1 | inactive |
| Cc1ccc(C(=O)Nc2cccc(C(F)(F)F)c2)cc1-c1ccc2nc(NCCN3CCOCC3)ncc2c1 | 7.7 nM (active) |
| CC(C)[C@H](C(=O)Nc1ccc(C(=O)NO)cc1)c1ccccc1 | inactive |
| COc1cc2c(Oc3ccc(-c4cnc(Nc5ccc(F)cc5)n(C)c4=O)cc3F)ccnc2cc1OCCCN1CCOCC1 | 137 nM (active) |

| Structure (SMILES) | Potency |
| --- | --- |
| CCN(CC)CCCCNc1ncc2cc(-c3cc(OC)cc(OC)c3)c(NC(=O)NC(C)(C)C)nc2n1 | 9720 nM (active) |
| NC(=O)c1c(OCc2c(F)cc(Br)cc2F)nsc1NC(=O)NCCCCN1CCCC1 | 1.9 nM (active) |
| Nc1ccc(C(=O)c2cc3c(ccc4ccccc43)[nH]2)cc1 | 30700 nM (active) |
| Cc1cc(Nc2cc(NC(=O)c3c(Cl)cccc3Cl)ccn2)nc(N)n1 | 194 nM (active) |
| COc1cc2ncn(-c3cc(OCc4ccccc4C(F)(F)F)c(C(N)=O)s3)c2cc1OC | inactive |
| CCC(=C(c1ccccc1)c1ccc(OCCN(C)C)cc1)c1ccccc1 | inactive |
| CC(C)(O)CCc1ccc(OCc2cc(-c3cccc(OC(F)F)c3)c3ncccc3c2)cc1 | inactive |
| CCN1CCN(CC(=O)Nc2ccc(-c3cccc4c(=O)cc(N5CCOCC5)oc34)c3sc4ccccc4c23)CC1 | inactive |
| O=C(NCCCNc1nc(Nc2cccc(NC(=O)N3CCCC3)c2)ncc1I)c1cccs1 | 1.37 µM (active) and 1.22 µM (active) |
| CN1CCC(CNc2ccc3ncc(-c4cccc(OC(F)(F)F)c4)n3n2)CC1 | 97.2 nM (active) |
| CC(C)C[C@H](NC(=O)CNC(=O)c1cc(Cl)ccc1Cl)B(O)O | inactive |
| COc1cc(C(C)C)c2c(c1)S(=O)(=O)N(COc1cc(=O)n3cccc(OCCN4CCCCC4)c3n1)C2=O | inactive |
| CC(NCc1ccc2c(c1)nc(NC(=O)c1ccc(-c3cn[nH]c3)s1)n2CC(C)(C)O)C(C)(C)C (stereo not given) | 5.5 nM (active) and 0.2 nM (active) |
| COc1ccc2c(c1)CC[C@@H](CN(C)CC(=O)O)[C@H]2c1ccccc1 | inactive |
| CN(c1ncccc1CNc1nc(Nc2ccc3c(c2)CC(=O)N3)ncc1C(F)(F)F)S(C)(=O)=O | 194 nM (active) |
| CCCCCN(CCC12CC3CC(CC(C3)C1)C2)C(=O)NCCCc1ccncc1 | inactive |
| COc1ccc(C=Cc2cc(OC)c(OC)c(OC)c2)cc1O | inactive |
| COc1cccc2nc(-c3cccs3)nc(NN3C(=O)C=C(C)C3=O)c12 | inactive |
| O=c1[nH]nc(Sc2ncc([N+](=O)[O-])s2)n1-c1ccc2c(c1)OCCO2 | inactive |
| O=C(NCCS(=O)(=O)c1ccc(C(F)(F)F)cn1)c1ccc(Cl)cc1 | inactive |
